In PMC7862700, “An all-to-all approach to the identification of sequence-specific readers for epigenetic DNA modifications on cytosine”:

Columns and labels:
Experiment in all cases: DAPPL (digital affinity profiling via proximity ligation, sequencing); 10 mM Tris-HCl pH 7.5, 50 mM NaCl, 1 mM DTT, 4% glycerol, room temperature, 30 min; GST-TFs on glutathione beads, 16-mer random dsDNA library, 0.1% formaldehyde crosslink after washing; high values mean tight binding
[1] = molecular target: T1, FLI1 (Homo sapiens, UniProt Q01543 1-452); settings: protein: recombinant; tags: N-terminal GST; dsDNA, one strand shown
T1 sequence: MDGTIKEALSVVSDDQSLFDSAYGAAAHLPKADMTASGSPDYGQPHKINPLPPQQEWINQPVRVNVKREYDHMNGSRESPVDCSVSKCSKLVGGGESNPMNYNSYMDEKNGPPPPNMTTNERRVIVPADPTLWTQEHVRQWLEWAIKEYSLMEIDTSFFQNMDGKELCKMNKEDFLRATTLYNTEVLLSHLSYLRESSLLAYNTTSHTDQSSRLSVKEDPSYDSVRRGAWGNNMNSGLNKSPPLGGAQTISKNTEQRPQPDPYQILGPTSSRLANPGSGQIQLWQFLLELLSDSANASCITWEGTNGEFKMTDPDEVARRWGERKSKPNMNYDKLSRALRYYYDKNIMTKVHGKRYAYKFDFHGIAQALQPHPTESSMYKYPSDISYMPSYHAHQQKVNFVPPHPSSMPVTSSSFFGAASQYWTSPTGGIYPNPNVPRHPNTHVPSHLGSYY
Outline: (§1)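 Human transcription factors were made in yeast as GST fusions, captured on glutathione beads and barcoded with DNA. With a tag-only sample included, the pool was incubated with 200 nmole of a random double-stranded 16-mer DNA library in Tris/NaCl/DTT/glycerol buffer at room temperature for 30 min, then crosslinked with 0.1% formaldehyde after washing, ligated by proximity, amplified and sequenced. For binding signal, each hexamer's read frequency for a factor is divided by its frequency for the tag-only sample.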

[2] = molecular target: T2, ELK1 (Homo sapiens, UniProt P19419 1-428); settings: protein: recombinant; tags: N-terminal GST; dsDNA, one strand shown
T2 sequence: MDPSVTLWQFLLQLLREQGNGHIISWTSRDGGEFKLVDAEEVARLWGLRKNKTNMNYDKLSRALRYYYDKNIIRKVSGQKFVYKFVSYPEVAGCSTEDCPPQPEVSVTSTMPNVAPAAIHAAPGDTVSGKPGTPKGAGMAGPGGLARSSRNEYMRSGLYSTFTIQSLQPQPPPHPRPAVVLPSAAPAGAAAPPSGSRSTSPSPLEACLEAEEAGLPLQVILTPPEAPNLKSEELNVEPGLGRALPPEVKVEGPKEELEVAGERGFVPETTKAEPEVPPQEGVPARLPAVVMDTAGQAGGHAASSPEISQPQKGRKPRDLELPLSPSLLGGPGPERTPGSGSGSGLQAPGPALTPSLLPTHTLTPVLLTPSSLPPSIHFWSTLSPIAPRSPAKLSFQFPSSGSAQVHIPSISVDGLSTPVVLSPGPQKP
Outline: as §1

[3] = molecular target: T3, GABPA (Homo sapiens, UniProt Q06546 1-454); settings: protein: recombinant; tags: N-terminal GST; dsDNA, one strand shown
T3 sequence: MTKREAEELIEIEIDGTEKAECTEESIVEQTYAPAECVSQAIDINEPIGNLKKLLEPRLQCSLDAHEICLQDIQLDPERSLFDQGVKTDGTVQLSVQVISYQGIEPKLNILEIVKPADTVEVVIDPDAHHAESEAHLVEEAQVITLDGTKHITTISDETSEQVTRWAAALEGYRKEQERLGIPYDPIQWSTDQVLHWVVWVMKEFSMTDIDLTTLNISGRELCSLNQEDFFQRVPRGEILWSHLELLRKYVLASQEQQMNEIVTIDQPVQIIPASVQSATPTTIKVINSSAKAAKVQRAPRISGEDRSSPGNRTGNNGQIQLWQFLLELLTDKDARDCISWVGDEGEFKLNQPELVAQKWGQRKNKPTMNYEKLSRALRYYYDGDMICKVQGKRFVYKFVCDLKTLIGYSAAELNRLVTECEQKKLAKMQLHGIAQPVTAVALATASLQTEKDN
Outline: as §1

[4] = molecular target: T4, ERG (Homo sapiens, UniProt P11308 1-479); settings: protein: recombinant; tags: N-terminal GST; dsDNA, one strand shown
T4 sequence: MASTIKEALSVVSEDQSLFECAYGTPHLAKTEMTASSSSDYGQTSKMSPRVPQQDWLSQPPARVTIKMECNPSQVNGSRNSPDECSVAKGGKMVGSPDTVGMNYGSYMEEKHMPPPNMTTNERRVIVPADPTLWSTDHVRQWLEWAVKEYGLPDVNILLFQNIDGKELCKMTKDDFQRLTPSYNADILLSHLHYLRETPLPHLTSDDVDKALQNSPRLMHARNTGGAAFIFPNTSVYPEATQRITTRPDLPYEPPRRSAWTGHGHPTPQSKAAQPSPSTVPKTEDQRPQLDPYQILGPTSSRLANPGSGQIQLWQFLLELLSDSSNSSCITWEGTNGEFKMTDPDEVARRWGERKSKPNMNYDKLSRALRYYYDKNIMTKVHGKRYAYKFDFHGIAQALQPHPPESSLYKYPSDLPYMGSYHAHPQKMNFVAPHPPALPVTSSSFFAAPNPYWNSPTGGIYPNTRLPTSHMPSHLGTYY
Outline: as §1

[5] = molecular target: ELF1 (Homo sapiens, UniProt P32519 1-619); settings: protein: recombinant; tags: N-terminal GST; dsDNA, one strand shown
Chain of ELF1 (P32519 whole entry): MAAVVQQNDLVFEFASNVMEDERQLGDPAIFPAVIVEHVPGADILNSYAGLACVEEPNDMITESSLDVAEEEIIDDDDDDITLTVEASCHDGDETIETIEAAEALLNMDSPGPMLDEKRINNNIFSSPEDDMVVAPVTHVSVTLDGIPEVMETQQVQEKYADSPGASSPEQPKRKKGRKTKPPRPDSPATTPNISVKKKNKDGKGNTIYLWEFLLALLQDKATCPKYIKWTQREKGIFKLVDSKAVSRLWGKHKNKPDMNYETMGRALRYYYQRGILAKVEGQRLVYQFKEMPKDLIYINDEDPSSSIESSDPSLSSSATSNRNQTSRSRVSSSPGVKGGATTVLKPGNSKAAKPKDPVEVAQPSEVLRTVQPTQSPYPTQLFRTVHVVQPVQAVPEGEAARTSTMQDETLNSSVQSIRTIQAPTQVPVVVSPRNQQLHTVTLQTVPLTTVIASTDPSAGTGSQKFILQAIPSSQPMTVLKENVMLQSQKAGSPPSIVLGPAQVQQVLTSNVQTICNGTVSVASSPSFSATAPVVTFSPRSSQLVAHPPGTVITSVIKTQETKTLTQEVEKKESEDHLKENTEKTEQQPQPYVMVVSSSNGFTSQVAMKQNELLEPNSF
Outline: as §1

[6] = molecular target: T5, EHF (Homo sapiens, UniProt Q9NZC4 1-300); settings: protein: recombinant; tags: N-terminal GST; dsDNA, one strand shown
T5 sequence: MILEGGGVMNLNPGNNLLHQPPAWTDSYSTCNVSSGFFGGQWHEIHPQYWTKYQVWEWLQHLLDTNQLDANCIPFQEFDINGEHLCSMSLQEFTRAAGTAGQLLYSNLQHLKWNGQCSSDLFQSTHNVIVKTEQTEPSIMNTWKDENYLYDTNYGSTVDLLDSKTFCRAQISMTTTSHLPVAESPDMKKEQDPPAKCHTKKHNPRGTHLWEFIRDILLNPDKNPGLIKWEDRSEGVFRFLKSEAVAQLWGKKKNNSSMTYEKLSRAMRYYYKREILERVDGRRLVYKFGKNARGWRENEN
Outline: as §1

[7] = molecular target: SPI1 (Homo sapiens, UniProt P17947 1-270); settings: protein: recombinant; tags: N-terminal GST; dsDNA, one strand shown
Outline: as §1

[8] = molecular target: SPIB (Homo sapiens, UniProt Q01892 1-262); settings: protein: recombinant; tags: N-terminal GST; dsDNA, one strand shown
Chain of SPIB (Q01892 whole entry): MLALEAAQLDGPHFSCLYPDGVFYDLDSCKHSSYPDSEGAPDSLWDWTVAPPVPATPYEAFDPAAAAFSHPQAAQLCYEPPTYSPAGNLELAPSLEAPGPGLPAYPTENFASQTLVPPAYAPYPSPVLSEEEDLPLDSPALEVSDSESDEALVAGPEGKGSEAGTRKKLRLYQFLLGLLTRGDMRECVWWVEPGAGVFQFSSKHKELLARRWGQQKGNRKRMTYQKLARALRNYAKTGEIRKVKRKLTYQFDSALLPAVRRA
Outline: as §1

[9] = molecular target: T6, ELK3 (Homo sapiens, UniProt P41970 1-407); settings: protein: recombinant; tags: N-terminal GST; dsDNA, one strand shown
T6 sequence: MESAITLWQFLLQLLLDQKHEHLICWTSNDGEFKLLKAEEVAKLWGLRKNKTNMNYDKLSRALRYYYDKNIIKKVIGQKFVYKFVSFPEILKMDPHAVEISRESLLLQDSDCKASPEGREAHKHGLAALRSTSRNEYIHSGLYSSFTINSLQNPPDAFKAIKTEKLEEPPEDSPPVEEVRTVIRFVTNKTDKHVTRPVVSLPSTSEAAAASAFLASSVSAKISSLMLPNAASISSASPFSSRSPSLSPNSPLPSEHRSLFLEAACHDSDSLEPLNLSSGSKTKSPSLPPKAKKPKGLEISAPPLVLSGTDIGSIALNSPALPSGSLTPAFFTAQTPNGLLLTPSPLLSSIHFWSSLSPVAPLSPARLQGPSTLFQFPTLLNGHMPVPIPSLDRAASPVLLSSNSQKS
Outline: as §1

[10] = molecular target: T7, FEV (Homo sapiens, UniProt Q99581 1-238); settings: protein: recombinant; tags: N-terminal GST; dsDNA, one strand shown
T7 sequence: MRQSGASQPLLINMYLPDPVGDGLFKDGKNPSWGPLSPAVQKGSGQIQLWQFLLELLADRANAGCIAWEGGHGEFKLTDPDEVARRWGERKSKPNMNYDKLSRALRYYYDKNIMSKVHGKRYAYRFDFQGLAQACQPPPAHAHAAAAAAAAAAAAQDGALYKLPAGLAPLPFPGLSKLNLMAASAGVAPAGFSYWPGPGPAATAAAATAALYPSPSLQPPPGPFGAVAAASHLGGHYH
Outline: as §1

[11] = molecular target: ETV5 (Homo sapiens, UniProt P41161 1-510); settings: protein: recombinant; tags: N-terminal GST; dsDNA, one strand shown
Chain of ETV5 (P41161 whole entry): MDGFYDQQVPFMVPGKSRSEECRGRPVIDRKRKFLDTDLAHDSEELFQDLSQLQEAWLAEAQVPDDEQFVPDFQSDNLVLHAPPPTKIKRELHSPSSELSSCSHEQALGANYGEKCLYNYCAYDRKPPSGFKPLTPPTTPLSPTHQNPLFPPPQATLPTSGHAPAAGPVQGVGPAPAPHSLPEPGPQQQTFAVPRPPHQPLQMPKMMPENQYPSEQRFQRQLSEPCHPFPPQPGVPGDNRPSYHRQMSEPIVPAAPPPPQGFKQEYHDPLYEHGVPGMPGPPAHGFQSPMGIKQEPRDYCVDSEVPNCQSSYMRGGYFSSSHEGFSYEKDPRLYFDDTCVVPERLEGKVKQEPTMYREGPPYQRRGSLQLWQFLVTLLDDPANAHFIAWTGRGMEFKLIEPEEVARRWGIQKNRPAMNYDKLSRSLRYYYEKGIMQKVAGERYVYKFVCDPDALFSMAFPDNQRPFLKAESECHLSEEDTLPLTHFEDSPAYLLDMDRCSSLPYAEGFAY
Outline: as §1

[12] = molecular target: HSF1 (Homo sapiens, UniProt Q00613 1-529); settings: protein: recombinant; tags: N-terminal GST; chain copies: 3; dsDNA, one strand shown
Chain of HSF1 (Q00613 whole entry): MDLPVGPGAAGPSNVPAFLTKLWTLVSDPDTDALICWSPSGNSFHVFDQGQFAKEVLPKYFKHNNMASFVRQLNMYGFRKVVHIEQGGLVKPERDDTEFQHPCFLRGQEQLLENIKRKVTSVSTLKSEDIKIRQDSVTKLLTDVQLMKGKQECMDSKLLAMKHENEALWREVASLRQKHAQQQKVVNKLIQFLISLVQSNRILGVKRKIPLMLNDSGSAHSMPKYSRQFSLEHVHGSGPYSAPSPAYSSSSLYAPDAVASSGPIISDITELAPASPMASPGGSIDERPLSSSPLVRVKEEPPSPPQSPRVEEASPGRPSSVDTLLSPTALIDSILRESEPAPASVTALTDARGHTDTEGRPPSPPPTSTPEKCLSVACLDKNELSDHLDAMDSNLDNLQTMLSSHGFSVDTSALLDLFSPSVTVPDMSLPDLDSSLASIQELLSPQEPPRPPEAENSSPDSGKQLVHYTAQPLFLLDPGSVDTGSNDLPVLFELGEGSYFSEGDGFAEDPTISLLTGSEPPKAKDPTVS
Outline: as §1

[13] = molecular target: T8, SPIC (Homo sapiens, UniProt Q8N5J4 1-248); settings: protein: recombinant; tags: N-terminal GST; dsDNA, one strand shown
T8 sequence: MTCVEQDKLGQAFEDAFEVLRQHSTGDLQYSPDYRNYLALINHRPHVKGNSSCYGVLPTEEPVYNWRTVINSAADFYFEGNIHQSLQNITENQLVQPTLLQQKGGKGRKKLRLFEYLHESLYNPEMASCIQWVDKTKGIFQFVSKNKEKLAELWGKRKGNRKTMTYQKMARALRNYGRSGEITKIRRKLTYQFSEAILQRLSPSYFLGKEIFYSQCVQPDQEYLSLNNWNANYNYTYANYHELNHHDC
Outline: as §1

[14] = molecular target: ELF4 (Homo sapiens, UniProt Q99607 1-663); settings: protein: recombinant; tags: N-terminal GST; dsDNA, one strand shown
Chain of ELF4 (Q99607 whole entry): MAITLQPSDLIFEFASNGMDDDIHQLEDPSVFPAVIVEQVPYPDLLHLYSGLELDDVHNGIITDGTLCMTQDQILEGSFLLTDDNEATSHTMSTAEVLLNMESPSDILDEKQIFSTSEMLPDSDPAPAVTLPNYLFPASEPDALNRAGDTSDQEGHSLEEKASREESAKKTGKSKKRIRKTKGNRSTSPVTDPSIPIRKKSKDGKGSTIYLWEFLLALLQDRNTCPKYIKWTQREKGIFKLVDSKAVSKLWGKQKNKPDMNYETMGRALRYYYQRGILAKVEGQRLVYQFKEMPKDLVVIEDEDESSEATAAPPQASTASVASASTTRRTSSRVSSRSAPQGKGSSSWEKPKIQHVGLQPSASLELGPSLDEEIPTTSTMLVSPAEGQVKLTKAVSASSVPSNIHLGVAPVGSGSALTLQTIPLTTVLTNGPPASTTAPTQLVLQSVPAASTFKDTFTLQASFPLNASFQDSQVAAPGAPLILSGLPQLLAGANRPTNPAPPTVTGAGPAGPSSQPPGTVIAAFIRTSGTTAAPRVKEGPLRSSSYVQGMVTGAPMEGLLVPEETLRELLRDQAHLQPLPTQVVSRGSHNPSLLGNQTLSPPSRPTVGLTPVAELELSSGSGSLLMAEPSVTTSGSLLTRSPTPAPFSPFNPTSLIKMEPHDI
Outline: as §1

[15] = molecular target: T9, ELK4 (Homo sapiens, UniProt P28324-2 1-405); settings: protein: recombinant; tags: N-terminal GST; dsDNA, one strand shown
T9 sequence: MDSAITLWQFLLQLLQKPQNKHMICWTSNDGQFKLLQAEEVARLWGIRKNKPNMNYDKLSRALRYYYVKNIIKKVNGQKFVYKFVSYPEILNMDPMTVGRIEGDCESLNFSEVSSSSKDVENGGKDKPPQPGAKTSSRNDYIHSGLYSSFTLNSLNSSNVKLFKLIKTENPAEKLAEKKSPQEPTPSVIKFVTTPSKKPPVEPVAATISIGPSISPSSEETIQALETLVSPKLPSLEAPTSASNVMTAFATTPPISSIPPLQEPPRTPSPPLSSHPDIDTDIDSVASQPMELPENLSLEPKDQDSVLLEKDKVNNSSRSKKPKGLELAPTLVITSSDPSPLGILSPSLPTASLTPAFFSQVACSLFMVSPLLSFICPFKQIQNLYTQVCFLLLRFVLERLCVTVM
Outline: as §1

[16] = molecular target: T10, ETV2 (Homo sapiens, UniProt O00321 1-342); settings: protein: recombinant; tags: N-terminal GST; dsDNA, one strand shown
T10 sequence: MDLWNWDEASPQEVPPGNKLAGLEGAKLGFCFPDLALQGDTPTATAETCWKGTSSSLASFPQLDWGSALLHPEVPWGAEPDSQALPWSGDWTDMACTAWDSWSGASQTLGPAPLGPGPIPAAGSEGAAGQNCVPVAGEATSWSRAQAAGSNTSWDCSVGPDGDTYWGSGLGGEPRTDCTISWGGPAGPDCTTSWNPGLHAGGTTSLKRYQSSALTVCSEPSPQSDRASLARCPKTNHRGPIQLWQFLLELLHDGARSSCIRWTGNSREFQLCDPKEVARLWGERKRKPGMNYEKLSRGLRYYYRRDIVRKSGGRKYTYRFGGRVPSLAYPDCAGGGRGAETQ
Outline: as §1

[17] = molecular target: T11, ELF3 (Homo sapiens, UniProt P78545 1-371); settings: protein: recombinant; tags: N-terminal GST; dsDNA, one strand shown
T11 sequence: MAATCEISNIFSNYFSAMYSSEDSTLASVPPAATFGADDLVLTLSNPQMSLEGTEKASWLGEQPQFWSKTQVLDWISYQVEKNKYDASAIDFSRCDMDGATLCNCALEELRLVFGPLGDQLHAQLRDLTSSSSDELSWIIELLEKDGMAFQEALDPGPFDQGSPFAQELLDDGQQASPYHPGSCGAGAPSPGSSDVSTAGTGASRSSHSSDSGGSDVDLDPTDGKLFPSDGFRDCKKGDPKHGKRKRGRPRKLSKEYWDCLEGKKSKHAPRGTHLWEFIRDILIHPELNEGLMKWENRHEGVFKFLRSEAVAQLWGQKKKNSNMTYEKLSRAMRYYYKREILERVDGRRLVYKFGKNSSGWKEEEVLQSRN
Outline: as §1

[18] = molecular target: CRX (Homo sapiens, UniProt O43186 1-299); settings: protein: recombinant; tags: N-terminal GST; dsDNA, one strand shown
Chain of CRX (O43186 whole entry): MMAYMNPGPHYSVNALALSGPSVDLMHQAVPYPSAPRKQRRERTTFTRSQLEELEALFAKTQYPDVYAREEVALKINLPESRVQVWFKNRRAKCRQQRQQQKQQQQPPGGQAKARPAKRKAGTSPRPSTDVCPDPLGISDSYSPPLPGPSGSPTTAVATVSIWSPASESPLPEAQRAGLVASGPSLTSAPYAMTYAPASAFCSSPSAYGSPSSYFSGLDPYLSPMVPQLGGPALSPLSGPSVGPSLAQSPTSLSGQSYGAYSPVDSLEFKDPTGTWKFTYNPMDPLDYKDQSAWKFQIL
Outline: as §1

[19] = molecular target: ETV1 (Homo sapiens, UniProt P50549 1-477); settings: protein: recombinant; tags: N-terminal GST; dsDNA, one strand shown
Chain of ETV1 (P50549 whole entry): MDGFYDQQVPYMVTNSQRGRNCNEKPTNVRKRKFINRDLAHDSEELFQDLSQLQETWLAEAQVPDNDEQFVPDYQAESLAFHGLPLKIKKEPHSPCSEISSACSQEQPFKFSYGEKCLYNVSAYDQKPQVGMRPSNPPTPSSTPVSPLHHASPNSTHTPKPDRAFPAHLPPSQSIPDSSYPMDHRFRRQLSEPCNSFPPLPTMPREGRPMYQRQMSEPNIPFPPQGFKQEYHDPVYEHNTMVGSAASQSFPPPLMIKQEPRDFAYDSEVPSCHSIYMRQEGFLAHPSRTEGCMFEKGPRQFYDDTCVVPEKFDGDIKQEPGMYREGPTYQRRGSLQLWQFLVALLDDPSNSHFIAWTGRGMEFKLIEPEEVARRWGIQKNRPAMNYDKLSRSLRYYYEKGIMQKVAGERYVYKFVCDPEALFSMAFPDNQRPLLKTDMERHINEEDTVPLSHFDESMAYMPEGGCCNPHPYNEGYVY
Outline: as §1

TCCGGC
binding signal [1]: 2.29 fold enrichment (6-mer frequency, TF over GST control) | binding signal [2]: 2.4 fold enrichment (6-mer frequency, TF over GST control) | binding signal [3]: 2.12 fold enrichment (6-mer frequency, TF over GST control) | binding signal [4]: 2.58 fold enrichment (6-mer frequency, TF over GST control) | binding signal [5]: 2 fold enrichment (6-mer frequency, TF over GST control) | binding signal [6]: 2.18 fold enrichment (6-mer frequency, TF over GST control) | binding signal [7]: 2.19 fold enrichment (6-mer frequency, TF over GST control) | binding signal [8]: 2.42 fold enrichment (6-mer frequency, TF over GST control) | binding signal [9]: 2.45 fold enrichment (6-mer frequency, TF over GST control) | binding signal [10]: 3.33 fold enrichment (6-mer frequency, TF over GST control) | binding signal [11]: 2.4 fold enrichment (6-mer frequency, TF over GST control) | binding signal [12]: 1.17 fold enrichment (6-mer frequency, TF over GST control) | binding signal [13]: 2.2 fold enrichment (6-mer frequency, TF over GST control) | binding signal [14]: 1.95 fold enrichment (6-mer frequency, TF over GST control) | binding signal [15]: 2.03 fold enrichment (6-mer frequency, TF over GST control) | binding signal [16]: 2.4 fold enrichment (6-mer frequency, TF over GST control) | binding signal [17]: 1.97 fold enrichment (6-mer frequency, TF over GST control) | binding signal [18]: 1.1 fold enrichment (6-mer frequency, TF over GST control) | binding signal [19]: 2.31 fold enrichment (6-mer frequency, TF over GST control)
